From PubChem BioAssay
An excerpt weighted towards active compounds, which were near 3.5% of everything screened.
MITF primary = human MITF inhibition, primary screen. O75030. AlphaScreen MITF homodimerization, bead proximity signal. inhibition, % at 2.6 µM. 650,000 compounds, 0.91% hits. AID 1259374; in the data active = inhibition above about 50%;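 also: 0% = vehicle wells with protein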
TEAD-YAP inh = TEAD-YAP interaction inhibition; AID 1259422; inhibition, % at 9.12 µM; HEK-TIYL cells, TEAD-Gal4/YAP UAS-luciferase luminescence; 640,000 compounds, 1.4% hits; in the data active = inhibition above about 32%;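 also: 0% = median of test compound wells and 100% = reference inhibitor wells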
FBW7 act = human FBW7 E3 ligase activation, primary screen. Q969H0. AlphaScreen FBW7–phospho-cyclin E peptide binding, activator screen. normalized activity (activation), % at 26.1 µM. 650,000 compounds, 0.13% hits. AID 1259310; in the data active = normalized activity above about 1.9%;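 also: purified mutant Fbw7 with reduced substrate affinity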
Target sequence (Q969H0 whole entry, looked up): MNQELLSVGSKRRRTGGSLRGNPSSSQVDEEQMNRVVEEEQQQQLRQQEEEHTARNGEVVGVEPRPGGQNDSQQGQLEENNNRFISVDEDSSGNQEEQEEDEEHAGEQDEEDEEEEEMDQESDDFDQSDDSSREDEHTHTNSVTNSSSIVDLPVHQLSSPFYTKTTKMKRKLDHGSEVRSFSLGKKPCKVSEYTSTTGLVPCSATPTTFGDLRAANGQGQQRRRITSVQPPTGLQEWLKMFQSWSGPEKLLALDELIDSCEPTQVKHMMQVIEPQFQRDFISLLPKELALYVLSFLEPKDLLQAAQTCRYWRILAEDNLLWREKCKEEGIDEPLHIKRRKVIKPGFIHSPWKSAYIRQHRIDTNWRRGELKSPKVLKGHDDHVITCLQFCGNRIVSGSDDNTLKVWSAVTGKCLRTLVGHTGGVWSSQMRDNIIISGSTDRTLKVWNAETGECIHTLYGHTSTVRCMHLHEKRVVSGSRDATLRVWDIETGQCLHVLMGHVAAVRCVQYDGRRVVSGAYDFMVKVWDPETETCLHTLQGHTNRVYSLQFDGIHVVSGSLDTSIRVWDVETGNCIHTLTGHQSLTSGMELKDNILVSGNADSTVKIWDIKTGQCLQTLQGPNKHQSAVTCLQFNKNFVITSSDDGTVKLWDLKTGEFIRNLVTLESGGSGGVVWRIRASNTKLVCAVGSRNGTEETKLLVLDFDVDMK
GPR151 activ = activators of human GPR151; 650,000 compounds, 1% hits; Q8TDV0; PathHunter beta-arrestin GPR151 cells, luminescence; activation, % at 11.2 µM; AID 1508602; in the data active = activation above about 4.9%;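 also: 0% = median of compound wells and 100% = cells with positive control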
The depositor's hits bear a star.

SMILES	MITF primary	TEAD-YAP inh	FBW7 act	GPR151 activ
CC(C)N(CCNc1nc(-c2cccc(N)c2)nc2c1ncn2-c1ccsc1)C(C)C	-6	59*	0	0
Nc1nc(NCc2cccc(C(F)(F)F)c2)cc(-c2ccccc2)n1	2	45*	0	1
O=C1CC(c2ccc3c(c2)OCCO3)Oc2ccccc21 (stereo not given)	6	-32	0	-1
Cc1ccc2c(c1)cc(C)c1nnc(SCC(=O)Nc3nccs3)n12	-7	5	0	0
COc1ccccc1Nc1nc(-c2ccccn2)cs1	18	-10	-2	-2
Cc1ccc(-c2csc(Nc3cccc(O)c3)n2)cc1	-13	74*	0	-1
COc1ccc(-c2noc(CN(C)CCOc3ccccc3)n2)c(OC)c1OC	3	-11	0	0
Cc1cc(O)c(C)c(O)c1/C=N\NC(=O)CNC(=O)C(c1ccccc1)c1ccccc1	17	33*	0	0
FC(F)(F)c1cccc(CNc2nc(Nc3cccnc3)nc3c2ncn3-c2ccsc2)c1	10	56*	0	0
COc1cc(Nc2cc(C)nc(Nc3cc(OC)c(OC)c(OC)c3)n2)cc(OC)c1OC	-4	24	0	0
C=CCN1C(=O)/C(=C/c2ccc(OCC(=O)Nc3ccc(C)cc3)cc2)C(=O)NC1=S	6	-6	0	-2
COc1cc(/C=C(/NC(=O)c2ccc(C)c(C)c2)C(=O)N2CC3CC(C2)c2cccc(=O)n2C3)ccc1OC(C)=O (stereo not given)	-3	-6	0	-1
Cc1c(C(=O)Nc2cccc(C(F)(F)F)c2)sc2ncn(CC(=O)N3CCN(c4ccccn4)CC3)c(=O)c12	7	1	0	1
CN1/C(=C/C(=O)c2ccco2)C(C)(C)c2ccccc21	5	35*	1	4
COc1ccc(C2=N/C(=C\c3ccc(OC(C)=O)c(OC)c3)C(=O)O2)c(Br)c1	15	9	0	-1
CCOc1ccc(S(=O)(=O)N(C(C)=O)c2ccc3oc(C)c(C(C)=O)c3c2)cc1	8	10	0	0
COc1ccc2cc(-c3csc(N)n3)ccc2c1	10	32*	0	-5
CC1CCN(C2CCN(Cc3cccc([N+](=O)[O-])c3)CC2)CC1	18	-7	0	0
CCCc1oc2ccc(NS(=O)(=O)c3ccc(Br)cc3)cc2c1C(=O)OCC	-12	42*	0	0
OCCC1CCCCN1c1ccnc2c(-c3ccccc3F)cnn12 (stereo not given)	-8	63*	0	0
O=C(O)C(Cc1ccccc1)N1C(=O)C2CCCCC2C1=O (stereo not given)	-4	6	2.6*	0
COc1cc(SC)ccc1C(=O)Nc1nc2ccc(S(C)(=O)=O)cc2s1	5	46*	0	-1
C=CCn1c(C)cc(C2=NNC(=Nc3ccccc3OC)SC2)c1C	-12	72*	0	1
CCc1ccc(C2=NC(c3ccc(Br)cc3)NC(c3cc(Cl)ccc3O)C2)cc1 (stereo not given)	11	1	0	2
O=C(c1ccc(F)cc1)N1CCN(Cc2ccccc2Br)CC1	50	7	0	1
SMILES	MITF primary	TEAD-YAP inh	FBW7 act	GPR151 activ
COc1ccc(C(=O)N/N=C(\C)CC(=O)NCc2ccco2)cc1	24	-52	1	-1
COc1ccc2[nH]c(CN3CCC4(CC3)NC(=O)c3ccccc3O4)c(C)c2c1	2	68*	0	-1
N#Cc1ccc(NC(=O)/C=C/c2ccco2)cc1	-13	-48	0	1
Fc1ccccc1-c1cn2c3c(nnc2n1)CCCC3	-1	92*	0	-1
COc1c(O)ccc(/C=N/NC(=O)COc2c(C)ccc(C)c2C)c1[N+](=O)[O-]	7	54*	0	0
CCN(CC)c1ccc(/C=N/N2C(=O)c3ccccc3C2=O)cc1	-2	9	0	0
Oc1cccc(C=Nc2ccccc2O)c1	-10	-3	0	-1
COc1ccc(N2CCN(c3nc(Nc4ccc(OC)c(Cl)c4)nc(N4CCCC4)n3)CC2)cc1	-3	-5	0	-1
COc1cc(C2C(C#N)=C(N)N(N(C)C)C3=C2C(=O)CC(c2ccccc2)C3)cc(OC)c1OC (stereo not given)	-2	57*	0	0
CCOc1ccc(CNC(=O)Cc2cn(C)c3ccccc23)cc1	18	5	0	0
N#Cc1c(NC(=O)c2cc([N+](=O)[O-])ccc2Cl)sc2c1CCCC2	9	49*	0	2
Cn1cc(-c2ccc3cnc(Nc4ccc(N5CCOCC5)nc4)nc3c2Cl)cn1	-7	51*	0	0
O=C1OC(c2cccc(Cl)c2)=N/C1=C\c1cccc(Cl)c1	-13	-12	0	0
O=C(Nc1nnc(COc2ccc(C3CCCCC3)cc2)s1)C12CC3CC(CC(C3)C1)C2	26	-10	1.9*	-1
CCc1c(C(=O)N2CCCCC2)[nH]c(C)c1C(C)=O	-1	4	0	-1
COc1ccc(CNCc2ccccc2)c(OC)c1	3	-3	0	0
CC(C)(Oc1ccc(Cl)cc1)C(=O)Nc1ncc([N+](=O)[O-])s1	10	36*	0	1
COc1ccc(/C=N/NC(=O)c2cc3ccccc3cc2O)cc1Cn1cc([N+](=O)[O-])cn1	3	-7	0	-1
CC(C)CC1c2[nH]c3ccccc3c2CCN1C(=O)Cn1cncn1 (stereo not given)	-2	-6	0	-1
CCn1c(=O)n(CC(=O)NCC2COc3ccccc3O2)c(=O)c2ccccc21 (stereo not given)	6	-2	0	-1
CCC(=O)Nc1nonc1-c1nc2ccccc2n1C	1	-4	0	-1
COc1ccc(/C=N/NC(=S)Nc2cccc(C(=O)O)c2)c(OC)c1	-4	4	0	-2
C=CCOC(=O)C1CCN(S(=O)(=O)c2cccc3nsnc23)CC1	-13	9	0	0
COc1cc2cc(C#N)c(SCC(=O)Nc3cc(C)on3)nc2cc1OC	31	-10	2.4*	-1
CCC(=O)Nc1ccc2oc(-c3ccccc3F)nc2c1	7	39*	0	-2
SMILES	MITF primary	TEAD-YAP inh	FBW7 act	GPR151 activ
COc1ccc2nc(NC(=O)c3sc4nc(C)cc(C)c4c3N)sc2c1	4	35*	1	1
Cc1ccc(S(=O)(=O)Nc2ccccc2C(=O)Nc2ccc([N+](=O)[O-])cc2)cc1	19	63*	0	1
COc1ccc(S(=O)(=O)NCc2ccncc2)cc1	10	43*	0	1
CC[n+]1ccc(/C=C/c2cccc(OC)c2OC)cc1	2	34*	0	0
CCN=c1scc(-c2ccc(F)cc2)n1/N=C/c1ccccn1	12	-86	0	-1
CN(C)c1cccc2c1C(=O)c1ccccc1C2=O	55*	2	-1	2
CCC(=O)N1CCN=C1SCc1cccc(Cl)c1	-5	-3	0	-1
